From PubChem BioAssay (EPA / NIEHS) come the findings set out here.

Calls of active or inactive are those of the source. The calls were made as follows: active = hit-call score of the fitted dose curve at least 0.9, where 1 is the maximum; inactive = score below 0.9.

Assay [1] can be described thus: ATG_CRE_CIS: Attagene CIS-FACTORIAL HepG2 Assay for human cAMP Responsive Element (CRE) binding protein 3 (AID 2282926). As to conditions: HepG2 CRE cis-reporter, Attagene multiplexed mRNA; actives raise or lower the signal. An outline of the steps: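 Induced reporter mRNA from a CRE cis element, measured in HepG2 among many multiplexed units at 24 h. Detection used RT-PCR plus capillary electrophoresis of fluorescent fragments; DMSO served as negative control.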

Assay [2] addresses CCAAT/enhancer-binding protein beta (Homo sapiens) (UniProt P17676). The experiment in a line: ATG_C_EBP_CIS: Attagene CIS-FACTORIAL HepG2 Assay for human CCAAT/Enhancer Binding Protein (C/EBP) beta (AID 2282927). As to conditions: HepG2 Attagene cis-factorial transcription factor reporter; actives raise or lower the signal. An outline of the steps:
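Endogenous C/EBPb-driven reporter transcripts measured in transfected human HepG2 cells at 24 h via RT-PCR and capillary electrophoresis of labelled fragments. Activity fitted in both directions relative to DMSO baseline.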

Assay [3] in a line: ATG_CMV_CIS: Attagene CIS-FACTORIAL HepG2 Assay for human CMV (Internal Marker) (AID 2282928).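 Also: endpoint acts as a background internal control marker rather than a target.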 As to conditions: HepG2 CMV promoter reporter, transcription factor profiling; actives raise or lower the signal. In short, it runs like this:
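24 h chemical treatment, HepG2 with transient multi-reporter transfection; RNA → oligo(dT) RT → PCR → 6-FAM extension → HpaI digest → CE fluorescence. Bidirectional fit, DMSO negative control.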

The nature of assay [4]: ATG_DR4_LXR_CIS: Attagene CIS-FACTORIAL HepG2 Assay for human Liver X Receptor (LXR), DR4 submotif (AID 2282929). As to conditions: HepG2 Attagene DR4 cis-reporter, mRNA transcription; actives raise or lower the signal. In short, it runs like this: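 HepG2 cells were transiently transfected with multiple cis-regulated reporter units and dosed for 24 hours. The DR4 reporter mRNA was quantified by RT-PCR, 6-FAM labelling and capillary electrophoresis. Bidirectional fits used DMSO as baseline.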

Assay [5] addresses Aryl hydrocarbon receptor (Homo sapiens) (UniProt P35869). The experiment in a line: ATG_Ahr_CIS: Attagene CIS-FACTORIAL HepG2 Assay for human Aryl Hydrocarbon Receptor (Ahr) (AID 2282930). Particulars: HepG2 AhR cis-factorial reporter transcription; actives raise or lower the signal. In short, it runs like this: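 Reporter mRNA levels, quantified by RT-PCR and fluorescent capillary electrophoresis, reflect endogenous AhR transcriptional activity in HepG2 cells carrying transfected cis-promoter reporter constructs. Readout at 24 h post-dose; gain or loss fitted against DMSO baseline.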

Assay [6] is described as follows: ATG_AP_1_CIS: Attagene CIS-FACTORIAL HepG2 Assay for human Activator Protein 1 (AP-1) (AID 2282931). As to conditions: HepG2 Attagene cis-factorial AP-1 reporter mRNA; actives raise or lower the signal. An outline of the steps:
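HepG2 cells transiently transfected with cis-element-driven reporter transcription units, dosed for 24 hours. Reporter mRNA measured by RT-PCR, 6-FAM labelling, HpaI digestion and capillary electrophoresis. Bidirectional fitting against DMSO baseline.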

A short description of assay [7]: ATG_AP_2_CIS: Attagene CIS-FACTORIAL HepG2 Assay for human Activator Protein 2 (AP-2) (AID 2282932). Particulars: HepG2 AP-2 cis-reporter, Attagene transcription factor profiling; actives raise or lower the signal. An outline of the steps: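 Endogenous transcription factor activity is reported through transfected multiplex reporter constructs in HepG2, after 24 h of compound exposure. Transcripts were quantified by RT-PCR and capillary electrophoresis of fluorescent fragments. Bidirectional fit against DMSO.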

A short description of assay [8]: ATG_BRE_CIS: Attagene CIS-FACTORIAL HepG2 Assay for human Bone Morphogenetic Protein (BMP) Response Element (BRE) (AID 2282933). Particulars: HepG2 BMP response element reporter, Attagene transcription factor profiling; actives raise or lower the signal. An outline of the steps: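 Multiplexed cis-reporter assay, HepG2, 24 h exposure. mRNA from reporter units quantified via RT-PCR/CE; DMSO baseline; bidirectional curve fit.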

Assay [9] deals with Retinoic acid receptor alpha (Homo sapiens) (UniProt P10276). The experiment in a line: ATG_DR5_RAR_CIS: Attagene CIS-FACTORIAL HepG2 Assay for human Retinoic Acid Receptor Alpha (RARE), DR5 submotif (AID 2282934).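 As to AC50: reporter responds to endogenous RAR alpha beta and gamma in HepG2 not RARA alone.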 Particulars: HepG2 Attagene cis-factorial RARE DR5 reporter, mRNA; actives raise or lower the signal. In short, it runs like this: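 Reporter transcripts from a DR5-regulated unit, measured via RT-PCR plus capillary electrophoresis, reflect endogenous RAR activity in transiently transfected human HepG2 liver cells. Exposure lasted 24 h; gain or loss of signal scored against DMSO.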

The target of assay [10] is Transcription factor E2F1 (Homo sapiens) (UniProt Q01094). The experiment in a line: ATG_E2F_CIS: Attagene CIS-FACTORIAL HepG2 Assay for human E2F Transcription Factor 1 (AID 2282935). As to conditions: HepG2 Attagene cis-reporter, E2F reporter RNA transcripts; actives raise or lower the signal. In short, it runs like this:
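Gain or loss of reporter transcript, fitted against DMSO, reflects E2F1-driven transcription. Transiently transfected HepG2 dosed 24 h before RNA isolation. Quantified by fluorescent RT-PCR products separated by capillary electrophoresis.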

Retinoic acid receptor alpha (Homo sapiens), sequence (P10276 whole entry, looked up): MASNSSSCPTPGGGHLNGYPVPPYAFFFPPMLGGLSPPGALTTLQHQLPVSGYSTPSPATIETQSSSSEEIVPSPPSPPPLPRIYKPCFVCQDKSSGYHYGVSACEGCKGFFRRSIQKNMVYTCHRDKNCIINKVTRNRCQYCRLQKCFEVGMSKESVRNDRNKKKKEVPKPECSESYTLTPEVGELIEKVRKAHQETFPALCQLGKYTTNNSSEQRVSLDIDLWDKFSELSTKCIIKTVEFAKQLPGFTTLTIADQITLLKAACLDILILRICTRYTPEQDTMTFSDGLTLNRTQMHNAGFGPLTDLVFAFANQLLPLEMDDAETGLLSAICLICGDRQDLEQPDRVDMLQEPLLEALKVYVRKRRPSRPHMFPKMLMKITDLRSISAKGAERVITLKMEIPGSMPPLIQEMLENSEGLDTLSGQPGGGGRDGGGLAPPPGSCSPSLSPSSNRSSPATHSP
CCAAT/enhancer-binding protein beta (Homo sapiens), sequence (P17676 whole entry, looked up, the tested form may be a part): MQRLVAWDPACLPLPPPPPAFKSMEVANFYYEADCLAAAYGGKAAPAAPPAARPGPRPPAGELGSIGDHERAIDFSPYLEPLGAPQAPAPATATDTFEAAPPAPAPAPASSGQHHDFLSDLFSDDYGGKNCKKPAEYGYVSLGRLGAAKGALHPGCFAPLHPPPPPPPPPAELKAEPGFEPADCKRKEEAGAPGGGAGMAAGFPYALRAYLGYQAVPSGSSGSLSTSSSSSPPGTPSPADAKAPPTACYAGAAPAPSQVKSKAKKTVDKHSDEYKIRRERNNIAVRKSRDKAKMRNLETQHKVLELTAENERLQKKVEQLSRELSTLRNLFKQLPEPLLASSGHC
Transcription factor E2F1 (Homo sapiens), sequence (Q01094 whole entry, looked up): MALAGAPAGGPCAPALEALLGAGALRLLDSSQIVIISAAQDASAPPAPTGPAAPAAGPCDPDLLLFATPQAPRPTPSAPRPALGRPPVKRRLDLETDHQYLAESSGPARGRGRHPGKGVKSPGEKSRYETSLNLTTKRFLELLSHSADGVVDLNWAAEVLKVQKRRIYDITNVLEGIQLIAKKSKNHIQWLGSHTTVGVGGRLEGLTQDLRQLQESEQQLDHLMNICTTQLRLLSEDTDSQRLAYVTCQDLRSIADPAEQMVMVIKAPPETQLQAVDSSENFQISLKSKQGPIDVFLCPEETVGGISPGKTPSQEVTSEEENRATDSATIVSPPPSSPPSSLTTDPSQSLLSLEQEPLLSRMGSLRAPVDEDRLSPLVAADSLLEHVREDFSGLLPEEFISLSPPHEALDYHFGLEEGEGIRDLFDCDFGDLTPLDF
Aryl hydrocarbon receptor (Homo sapiens), sequence (P35869 whole entry, looked up): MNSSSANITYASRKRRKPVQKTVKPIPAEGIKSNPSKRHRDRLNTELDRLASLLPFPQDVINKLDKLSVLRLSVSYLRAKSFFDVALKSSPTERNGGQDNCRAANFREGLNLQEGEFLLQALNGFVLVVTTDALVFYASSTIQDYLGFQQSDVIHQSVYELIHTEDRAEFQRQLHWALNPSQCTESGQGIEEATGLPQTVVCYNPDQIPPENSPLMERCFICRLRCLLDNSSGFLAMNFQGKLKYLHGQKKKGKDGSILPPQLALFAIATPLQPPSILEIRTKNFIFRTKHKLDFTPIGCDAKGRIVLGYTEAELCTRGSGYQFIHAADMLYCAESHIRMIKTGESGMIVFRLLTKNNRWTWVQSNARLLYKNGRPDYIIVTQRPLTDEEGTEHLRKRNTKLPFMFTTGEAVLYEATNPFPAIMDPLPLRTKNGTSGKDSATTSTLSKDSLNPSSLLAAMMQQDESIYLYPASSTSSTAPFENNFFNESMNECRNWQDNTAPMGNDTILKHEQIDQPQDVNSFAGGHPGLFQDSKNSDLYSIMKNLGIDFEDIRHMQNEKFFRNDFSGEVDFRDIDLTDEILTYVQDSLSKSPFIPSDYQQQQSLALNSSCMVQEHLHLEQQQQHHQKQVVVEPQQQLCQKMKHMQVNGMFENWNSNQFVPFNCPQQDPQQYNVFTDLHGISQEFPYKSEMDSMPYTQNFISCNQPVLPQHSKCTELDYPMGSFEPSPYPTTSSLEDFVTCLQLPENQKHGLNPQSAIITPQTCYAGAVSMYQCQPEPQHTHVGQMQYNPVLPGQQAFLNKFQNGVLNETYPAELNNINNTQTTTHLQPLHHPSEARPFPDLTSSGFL

Take `CCCCCCCC[N+](C)(CCCCCCCC)CCCCCCCC`: the outcome in assay [1], in assay [2], in assay [3], in assay [4], in assay [5] and in assay [6] was inactive. The compound was called inactive in assay [7], in assay [8], in assay [9] and in assay [10].
For the compound `CC/C=C\C/C=C\C/C=C\CCCCCCCC(=O)O`, the concentration at half-maximal activity (AC50) (commonly the concentration giving half of the maximal activity seen) in assay [1] was 173 µM (active); in assay [4], 153 µM (active); in assay [6], 161 µM (active). The outcome in assay [2], in assay [3], in [5], in [7], in [8] and in assay [9] was inactive. Also, in assay [10], the compound was classed as inactive.
For `COC(=O)/C=C\C(=O)O`, the compound was called inactive in assay [1], in [2], in [3], in assay [4], in [5] and in assay [6]. The outcome in [7], in [8], in assay [9] and in assay [10] was inactive.
As to `S=C(NC1CCCCC1)NC1CCCCC1`, the compound was classed as inactive in [1], in [2], in [3], in assay [4], in assay [5] and in assay [6]. For the same compound, the compound was called inactive in [7], in [8], in assay [9] and in assay [10].
Consider `O=C(O)c1ccccc1Nc1cccc(C(F)(F)F)c1`, for which the result in [1], in assay [2], in assay [3], in [5], in [7] and in assay [8] was inactive. Moreover, the compound was classed as inactive in assay [9] and in [10]. Besides, the concentration at half-maximal activity (AC50) in [4] was 9.37 µM (active); in [6], 60 µM (active).
`O=C1CCCCCCCCCCCCCCCO1`: the result in assay [1], in assay [2], in assay [6], in assay [7], in [8] and in assay [9] was inactive. The call in [10] was inactive. Also, the concentration at half-maximal activity (AC50) was 72.9 µM (active) in [3], 63.2 µM (active) in assay [4] and 61.9 µM (active) in [5].
For the compound `C=CCOCC(O)CCl` (stereo not given), the compound was classed as inactive in assay [1], in [2], in [3], in assay [4], in assay [5] and in assay [6]. The result in [7], in [8], in assay [9] and in assay [10] was inactive.
For the compound `CCOc1ccc(N)c([N+](=O)[O-])c1`, the compound was called inactive in [1], in assay [2], in [3], in assay [4], in assay [5] and in assay [6]. Also, the result in [7], in [8], in assay [9] and in assay [10] was inactive.
In the case of `O=C(c1ccc(O)cc1)c1ccc(O)cc1O`, the outcome in [1], in assay [2], in assay [4], in assay [5], in [6] and in [7] was inactive. Besides, the compound was called inactive in assay [9] and in [10]. For the same compound, the AC50 was 68.7 µM (active) in assay [3] and 100 µM (active) in assay [8].
Consider `C=C[Si](C)(C)O[Si](C)(C)C=C`, for which the call in [1], in [2], in assay [3], in [4], in assay [6] and in assay [7] was inactive. In addition, the compound was called inactive in assay [8], in assay [9] and in assay [10]. Further, in assay [5], the AC50 was 100 µM (active).
Consider `Cc1ccc(C2OC[C@@H]3OC(c4ccc(C)cc4)O[C@H]([C@H](O)CO)[C@@H]3O2)cc1` (stereo not given in full), for which the compound was called inactive in assay [1], in assay [2], in [3], in [4], in assay [5] and in assay [7]. For the same compound, the outcome in assay [8], in assay [9] and in assay [10] was inactive. For the same compound, the concentration at half-maximal activity (AC50) in [6] is 142 µM (active).
Take `O=C(O)Cc1c(Cl)ccc(Cl)c1Cl`: the result in assay [1], in assay [2], in assay [3], in [4], in assay [5] and in [6] was inactive. Also, the result in [7], in assay [8], in assay [9] and in [10] was inactive.
As to `CC(=O)OCC(=O)[C@@]12N=C(C)O[C@@H]1C[C@H]1[C@@H]3CCC4=CC(=O)C=C[C@]4(C)[C@H]3[C@@H](O)C[C@@]12C`, the result in [1], in assay [2], in assay [3], in assay [4], in assay [5] and in [6] was inactive. Further, the compound was classed as inactive in assay [7], in [8] and in [10]. The AC50 in assay [9] is 27.5 µM (active).
As for `Cc1ccc(N)c([N+](=O)[O-])c1`, the result in assay [1], in [2], in [3], in [4], in [5] and in assay [6] was inactive. Moreover, the outcome in assay [7], in [8], in assay [9] and in assay [10] was inactive.
On to `CC(=O)NS(=O)(=O)c1ccc(N)cc1`, for which the compound was classed as inactive in assay [1], in assay [2], in [3], in assay [4], in [5] and in assay [6]. Also, the result in [7], in [8], in [9] and in assay [10] was inactive.
Take `SCCc1cnccn1`: the compound was classed as inactive in [1], in assay [2], in assay [4], in assay [5], in assay [7] and in assay [10]. For the same compound, the AC50 was 53.9 µM (active) in assay [3], 27.8 µM (active) in assay [6], 23.1 µM (active) in assay [8] and 27.6 µM (active) in assay [9].
As for `Cn1c(=O)[nH]c2ncn(C)c2c1=O`, the call in assay [1], in assay [2], in [3], in assay [4], in assay [5] and in [6] was inactive. Moreover, the compound was called inactive in assay [7], in assay [8], in [9] and in assay [10].
Consider `O=S(=O)(Oc1ccc(Cl)cc1Cl)c1ccccc1`, for which the result in assay [1], in assay [2], in assay [5], in [6], in assay [7] and in [9] was inactive. Besides, the outcome in assay [10] was inactive. Besides, the values for the half-maximal activity concentration (AC50) in assay [3], in [4] and in assay [8] were 46.7 µM (active), 48.8 µM (active) and 61.4 µM (active), respectively.
With `CC1=NN(c2cc(S(=O)(=O)O)ccc2Cl)C(=O)C1N=Nc1ccccc1` (stereo not given), the result in assay [1], in assay [2], in assay [3], in assay [4], in [6] and in [7] was inactive. Moreover, the outcome in [8], in [9] and in assay [10] was inactive. Moreover, the half-maximal activity concentration (AC50) in [5] is 0.541 µM (active).
As for `NC(=O)NNC(N)=O`, the call in [1], in assay [2], in assay [3], in assay [4], in assay [5] and in [6] was inactive. In addition, the outcome in [7], in assay [8], in assay [9] and in assay [10] was inactive.
For `CCCCCCCCCCC=CC#N`, the call in [1], in [2], in assay [5], in assay [7], in assay [8] and in [9] was inactive. Moreover, the compound was called inactive in [10]. Moreover, the concentration at half-maximal activity (AC50) in assay [3] is 100 µM (active); in [4], 100 µM (active); in assay [6] it was 111 µM (active).
`CC(C)CCCCCOC(=O)CCS`: the outcome in assay [1], in assay [2], in assay [3], in assay [4], in [5] and in assay [6] was inactive. Besides, the compound was classed as inactive in assay [7], in [8], in assay [9] and in assay [10].
In the case of `C=C[Si](OC(C)=O)(OC(C)=O)OC(C)=O`, the outcome in [1], in [2], in assay [3], in assay [4], in [5] and in assay [6] was inactive. Besides, the compound was classed as inactive in assay [7], in assay [8], in assay [9] and in [10].
`CCCCCCCOC(=O)CCC`: the compound was called inactive in [1], in assay [2], in assay [3], in assay [4], in [5] and in assay [6]. Also, the compound was classed as inactive in [7], in assay [8], in [9] and in [10].
